Each structure is given as a SMILES string. “And” between values parts separate entries of the source, which are not always exact repeats. Equal entries are not always repeated. The campaign covered roughly 140,000 compounds. About 80 (0.06%) were called active. Rule as the data show it: active = displacement above about 50%; inactive = the rest. What follows is part of a selection rich in actives, with near analogues and random picks from the rest.

The target in this assay is Heat shock 70 kDa protein 1A (Homo sapiens) (UniProt P0DMV8). Briefly: small molecules displacing fluorescent ligand from Hsp70 – biochemical, fluorescence polarization, primary screen (AID 583).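 Also: plate controls were vehicle for no effect and reference ligand for full effect.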 The conditions noted are these: Hsp70 fluorescence polarization probe displacement, mP; at 20 µM; stronger effect = higher value.
Chain of Heat shock 70 kDa protein 1A (Homo sapiens) (P0DMV8 whole entry, looked up): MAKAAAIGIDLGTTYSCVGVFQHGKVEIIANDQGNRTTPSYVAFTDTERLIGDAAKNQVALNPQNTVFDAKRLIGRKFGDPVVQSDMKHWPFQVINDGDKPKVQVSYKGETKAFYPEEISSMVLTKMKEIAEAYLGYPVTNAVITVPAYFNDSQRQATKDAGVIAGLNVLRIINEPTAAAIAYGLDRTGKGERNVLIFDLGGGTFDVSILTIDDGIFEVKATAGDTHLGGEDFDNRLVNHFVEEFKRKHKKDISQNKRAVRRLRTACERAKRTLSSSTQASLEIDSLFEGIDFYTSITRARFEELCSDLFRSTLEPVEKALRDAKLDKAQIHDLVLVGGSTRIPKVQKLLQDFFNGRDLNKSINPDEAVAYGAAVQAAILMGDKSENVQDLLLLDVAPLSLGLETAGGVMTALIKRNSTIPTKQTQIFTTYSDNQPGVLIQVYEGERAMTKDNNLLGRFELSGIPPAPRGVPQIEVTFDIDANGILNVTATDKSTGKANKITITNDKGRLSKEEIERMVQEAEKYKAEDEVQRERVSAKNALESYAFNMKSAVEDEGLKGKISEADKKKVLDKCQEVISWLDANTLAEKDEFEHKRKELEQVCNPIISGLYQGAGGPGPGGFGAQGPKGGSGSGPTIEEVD
For `O=C1CN=C(c2cccs2)c2c(sc3c2CCCC3)N1`, the displacement is 0.2% (inactive).
Under `c1ccc(CN2CCN(C3CCCCC3)CC2)cc1` stands -0.7% (inactive); under `COc1ccc(N2C(=O)/C(=C/c3ccc(I)o3)C(=O)NC2=S)cc1`, 92% (active).
As for `O=C1NC(=S)N(c2cccc(Cl)c2)C(=O)/C1=C/c1ccc(Cl)cc1`, the figure is -2.1% (inactive); as for `CN1C(=O)NC(=O)/C(=C/c2ccc(Br)o2)C1=O`, 2.1% (inactive).
Under `CCN1C(=O)/C(=C/c2ccoc2)C(=O)NC1=S` stands 73.6% (active).
As for `COc1ccc(N2C(=O)/C(=C/c3ccc(-c4cc(C(=O)O)ccc4Cl)o3)C(=O)NC2=S)cc1`, the displacement is 5% (inactive).
Under `Cc1c(C(=O)N2CCC3(CC2)OCCO3)sc2ncnc(N(C)c3ccccc3)c12` stands 0.4% (inactive).
Turning to `CCOc1ccc(N2C(=O)/C(=C/c3ccco3)C(=O)NC2=S)cc1`, the displacement is 92% (active).
Under `O=C1NC(=O)N(c2ccc(Cl)cc2)C(=O)/C1=C/c1ccc(Br)o1` stands -0.1% (inactive); under `CCOc1ccc2ccccc2c1/C=C1\C(=O)NC(=S)N(c2ccccc2)C1=O`, 3.3% (inactive).
Under `O=S(=O)(c1ccccc1)N1CC1c1ccccc1` (stereo not given) stands 0.1% (inactive); under `CCOc1ccc(N2C(=O)/C(=C/c3ccc(C)cc3)C(=O)NC2=S)cc1`, -3.1% (inactive); under `COc1ccccc1N1CCN(Cc2ccccc2F)CC1`, -0.6% (inactive).
`CCOC(=O)N1CCN(C(C)C(=O)c2c[nH]c3ccccc23)CC1` (stereo not given): the displacement is -0.3% (inactive).
On to `CCOc1ccc(N2C(=O)/C(=C/c3ccc(C)o3)C(=O)NC2=S)cc1`, for which the displacement is -26.6% (inactive).
For the molecule `C=CCN1C(=O)/C(=C\c2cccn2-c2ccc([N+](=O)[O-])cc2)C(=O)NC1=S`, the displacement is 20.3% (inactive).
As for `Cn1cccc1/C=C1/C(=O)NC(=S)N(c2ccc(Cl)cc2)C1=O`, the figure is 36.4% (inactive); as for `O=C1NC(=S)N(c2cccc(Br)c2)C(=O)/C1=C/C=C/c1ccccc1`, -13.2% (inactive); as for `O=C1NC(=S)N(c2ccccc2)C(=O)/C1=C/c1ccco1`, 83.4% (active).
For `O=C1NC(=S)N(c2ccc(F)cc2)C(=O)/C1=C/c1ccc(Br)o1`, the displacement is 68.7% (active).
As for `COC(=O)C[C@]1(C(=O)OC)CN(C#N)N(c2ccc(Cl)cc2)C12c1ccccc1-c1ccccc12`, the figure is 10.7% (inactive).
Under `CC(C)c1ccc(N2C(=O)NC(=O)/C(=C/c3ccco3)C2=O)cc1` stands -1.4% (inactive); under `CN(C)c1ccc(C=C2C(=O)NC(=S)N(c3ccccc3F)C2=O)cc1`, -0.7% (inactive); under `CCOc1ccc(N2C(=O)NC(=O)/C(=C\c3ccc(C)o3)C2=O)cc1`, -5.2% (inactive).
Consider `CCC(=O)N1N=C2C3CCN(CC3)C2C1c1ccc([N+](=O)[O-])cc1` (stereo not given), for which the displacement is -5.5% (inactive).
Under `CCC1(Cc2ccccc2)C(=O)NC(=O)NC1=O` stands 1.5% (inactive); under `C=CCN1C(=O)/C(=C\c2cccn2-c2cccc([N+](=O)[O-])c2)C(=O)NC1=S`, 60.8% (active); under `C=CCN1C(=O)NC(=O)C(=Cc2cccn2C)C1=O`, 0.2% (inactive).
As for `CCOC(=O)C1C(=O)NC2(C)CC1c1cc(OC)ccc1O2` (stereo not given), the figure is 7.2% (inactive); as for `C=CCN1C(=O)/C(=C\c2cccs2)C(=O)NC1=S`, 2.1% (inactive); as for `CN1C(=O)NC(=O)/C(=C/c2ccc(I)o2)C1=O`, 9.4% (inactive).
Under `CN1CCN(c2nccc3c2ncn3C)CC1` stands -5.2% (inactive); under `Cc1cccc(N2C(=O)NC(=O)C(=Cc3ccco3)C2=O)c1`, 9.1% (inactive).
Take `CN1C(=O)C(=Cc2cccn2-c2cccc([N+](=O)[O-])c2)C(=O)N(C)C1=O`: the displacement was -8.6% (inactive).
As for `CC(C)C12CN3CCN(CC(C3)C1O)C2` (stereo not given), the figure is 5.4% (inactive) and 5.3% (inactive).
Under `CCOc1ccc(NC(=S)NC2CN3CCC2CC3)cc1` (stereo not given) stands -0.4% (inactive); under `O=C1NC(=O)N(c2cccc(Br)c2)C(=O)/C1=C/c1ccco1`, 98.6% (active).
As for `CCOc1ccc(N2C(=O)/C(=C/c3ccc(Br)o3)C(=O)NC2=S)cc1`, the figure is 84.5% (active).
On to `CCc1nc2ccccc2c(=O)n1-c1ccc2ccccc2c1`, for which the displacement is 0.4% (inactive).
As for `COc1cc(/C=N/n2cnnc2)ccc1OC(=O)N(C)C`, the figure is 0.2% (inactive).
Regarding `c1cc(CN2CCN(C3C4CC5CC(C4)CC3C5)CC2)ccn1` (stereo not given), the displacement was 5.7% (inactive).
For the molecule `O=C1NC(=O)N(c2ccccc2)C(=O)/C1=C/c1ccoc1`, the displacement was -9.7% (inactive).
As for `CN1C(=O)C(C2c3ccccc3C(=O)N2Cc2ccccc2)C(=O)N(C)C1=O` (stereo not given), the figure is -7% (inactive).
Under `O=C1NC(=S)N(c2cccc(Br)c2)C(=O)/C1=C/c1cccs1` stands -3% (inactive).
For the molecule `CCC(C)N=Cc1c(O)n(-c2ccccc2)c(=O)[nH]c1=O` (stereo not given), the displacement is -0.1% (inactive).
Under `Cc1cccnc1NC1=NCC(C)S1` (stereo not given) stands 3.9% (inactive); under `CCOc1ccc(N2C(=O)/C(=C/c3cc(Cl)ccc3O)C(=O)NC2=S)cc1`, 0.9% (inactive).
Under `Cc1ccc(C=C2C(=O)NC(=S)N(c3ccccc3F)C2=O)s1` stands -0.4% (inactive).
Under `CCN1C(=O)/C(=C/c2cccn2C)C(=O)NC1=S` stands 72.7% (active); under `O=C1NC(=S)N(c2ccccc2F)C(=O)C1=Cc1ccco1`, 96.8% (active).
As to `O=C1NC(=S)N(c2cccc(Br)c2)C(=O)/C1=C/c1ccco1`, the displacement is 95.8% (active).
As for `CC(C)(C)c1ccc(OCCOc2ccccc2C=C2C(=O)NC(=O)NC2=O)cc1`, the figure is -4.4% (inactive); as for `COc1ccc(CN2C(=O)NC(=O)/C(=C\c3ccoc3)C2=O)cc1`, -10% (inactive); as for `C#CCNc1ccncc1S(=O)(=O)NC(=O)NC(C)C`, 5.1% (inactive).
